Data as given in PubChem BioAssay (NCATS).
Results filed as inconclusive are left out. Entries that show only a call come without a potency. A number with no mark means an inactive call. Activity calls are given as the source filed them. Unless noted, calls follow the shape of the dose curve; as a rule, active = well fitted curve in the direction sought with a large enough effect in the repeat runs; inconclusive = weak or mixed curves; inactive = no such curve, though single readings can be large; an effect the other way counts as inactive or inconclusive.

Experiments:
[1] = target: Cytochrome P450 2D6 (Homo sapiens) (UniProt P10635); experiment: Cytochrome P450 family 2 subfamily D member 6 (CYP2D6) small molecule antagonists: luciferase biochemical (cell-free) qHTS assay (AID 1645840); also: nearly all actives have a fitted effect of over 55% in size; also: potency is read from the fitted curve at half-maximal effect
In short: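 P450-Glo CYP2D6 system: proluciferin substrate converted by enzyme to luciferin, read by luminescence proportional to activity. Enzyme-substrate mix with compound 10 min at room temperature, then NADPH regeneration 1 h before detection reagent.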

[2] = target: Cytochrome P450 3A4 (Homo sapiens) (UniProt P08684); experiment: Cytochrome P450 family 3 subfamily A member 4 (CYP3A4) small molecule antagonists: luciferase qHTS assay (AID 1645841); also: nearly all actives have a fitted effect of over 45% in size
In short: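 P450-Glo CYP3A4 enzyme with proluciferin substrate was preincubated with DMSO-dissolved compounds for 10 min at room temperature. NADPH regeneration solution started a 1 h reaction. Detection reagent stopped it, and luminescence was read after 20 min.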

[3] = Primary qHTS for inhibitors of nuclear receptor binding SET domain protein 2 (NSD2) in an isogenic RCH-ACV NSD2 p.E1099K mutant (9B) (AID 1645876; active = well fitted curve in the direction sought with a large enough effect; an effect the other way counts as inactive or inconclusive; also: nearly all actives have a fitted effect of over 70% in size)
[4] = Primary qHTS for inhibitors of nuclear receptor binding SET domain protein 2 (NSD2) in an RCH-ACV wild type WT cells (2C) (AID 1645877; active = well fitted curve in the direction sought with a large enough effect; an effect the other way counts as inactive or inconclusive; also: nearly all actives have a fitted effect of over 70% in size)
[5] = target: Glutathione peroxidase 1 (Homo sapiens) (UniProt P07203); experiment: Primary qHTS Assay for Inhibitors of Recombinant Selenoprotein Glutathione Peroxidase 1 (GPX1) (AID 1845191; active = well fitted curve in the direction sought with a large enough effect; an effect the other way counts as inactive or inconclusive; also: nearly all actives have a fitted effect of over 65% in size)
In short: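 GPX1 10 nM, GR 100 nM, GSH 1 mM, NADPH 0.5 mM, CHP 0.5 mM (final). 30-min cpd preincubation, RT. Ex340/Em450 read t=0, t=15 min.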

[6] = target: Cytochrome P450 2C9 (Homo sapiens) (UniProt P11712); experiment: Cytochrome P450 family 2 subfamily C member 9 (CYP2C9) small molecule antagonists: luciferase biochemical (cell-free) qHTS assay (AID 1645842); also: nearly all actives have a fitted effect of over 55% in size; also: potency is read from the fitted curve at half-maximal effect
In short: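 P450-Glo CYP2C9 system: proluciferin substrate with enzyme in mix containing 0.4% BSA, 10 min at room temperature, then NADPH regeneration solution added and incubated 1 h at 37C. Detection reagent stopped reaction; luminescence read after 20 min as RLU.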

[7] = NCATS anti-infectives library activity on the primary C. elegans qHTS viability assay (AID 1745855; calls by dose curve); details: C. elegans worm area imaging, day 7; at 41.8 µM (top of the series) unless noted
In short: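 GFP read-out by 488 nm laser cytometry at day 0, 3 and 7, gated on object perimeter, area and peak intensity, scored viability of PE254-GFP-FLuc worms exposed to compound in S medium with bacterial capsules at 21 °C.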

Chain of Cytochrome P450 2D6 (Homo sapiens) (P10635 whole entry, looked up): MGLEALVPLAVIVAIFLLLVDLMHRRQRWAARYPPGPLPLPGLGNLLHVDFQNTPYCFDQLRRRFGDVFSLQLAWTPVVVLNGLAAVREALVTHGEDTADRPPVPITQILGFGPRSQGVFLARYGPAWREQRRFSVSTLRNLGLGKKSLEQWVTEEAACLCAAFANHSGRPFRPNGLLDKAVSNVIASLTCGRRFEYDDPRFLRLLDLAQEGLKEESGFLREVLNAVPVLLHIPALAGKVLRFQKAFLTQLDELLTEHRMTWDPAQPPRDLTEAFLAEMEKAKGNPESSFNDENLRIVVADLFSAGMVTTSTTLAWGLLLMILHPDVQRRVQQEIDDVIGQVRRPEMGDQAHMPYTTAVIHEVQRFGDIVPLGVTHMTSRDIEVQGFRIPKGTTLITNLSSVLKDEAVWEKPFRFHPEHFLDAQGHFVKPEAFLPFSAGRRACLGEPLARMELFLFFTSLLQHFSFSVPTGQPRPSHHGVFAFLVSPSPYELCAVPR
Chain of Cytochrome P450 2C9 (Homo sapiens) (P11712 whole entry, looked up): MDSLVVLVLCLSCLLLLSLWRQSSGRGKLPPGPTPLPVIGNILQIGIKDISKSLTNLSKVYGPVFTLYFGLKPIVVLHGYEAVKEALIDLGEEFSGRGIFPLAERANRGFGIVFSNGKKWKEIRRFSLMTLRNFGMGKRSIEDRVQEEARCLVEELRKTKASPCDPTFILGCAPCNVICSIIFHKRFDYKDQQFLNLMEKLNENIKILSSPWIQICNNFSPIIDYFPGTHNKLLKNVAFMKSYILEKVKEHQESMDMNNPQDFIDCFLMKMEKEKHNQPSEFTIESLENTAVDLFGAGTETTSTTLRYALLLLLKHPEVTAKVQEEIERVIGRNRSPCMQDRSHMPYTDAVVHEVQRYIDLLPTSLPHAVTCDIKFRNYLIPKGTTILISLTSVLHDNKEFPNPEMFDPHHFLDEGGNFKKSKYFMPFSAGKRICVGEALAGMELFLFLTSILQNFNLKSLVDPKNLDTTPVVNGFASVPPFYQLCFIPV
Chain of Cytochrome P450 3A4 (Homo sapiens) (P08684 whole entry, looked up): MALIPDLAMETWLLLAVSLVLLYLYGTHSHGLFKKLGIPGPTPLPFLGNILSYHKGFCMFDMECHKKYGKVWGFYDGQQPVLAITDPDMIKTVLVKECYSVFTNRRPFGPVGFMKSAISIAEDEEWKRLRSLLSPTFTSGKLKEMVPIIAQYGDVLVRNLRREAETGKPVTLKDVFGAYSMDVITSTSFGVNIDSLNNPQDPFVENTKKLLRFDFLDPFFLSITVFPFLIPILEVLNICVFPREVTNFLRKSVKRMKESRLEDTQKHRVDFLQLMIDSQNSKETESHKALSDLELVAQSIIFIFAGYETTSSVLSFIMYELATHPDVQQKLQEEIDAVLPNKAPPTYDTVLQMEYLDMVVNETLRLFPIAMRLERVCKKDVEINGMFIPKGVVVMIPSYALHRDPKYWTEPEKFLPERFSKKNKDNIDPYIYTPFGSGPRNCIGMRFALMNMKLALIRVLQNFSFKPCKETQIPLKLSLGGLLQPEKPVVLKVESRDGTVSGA
Chain of Glutathione peroxidase 1 (Homo sapiens) (P07203 whole entry, looked up): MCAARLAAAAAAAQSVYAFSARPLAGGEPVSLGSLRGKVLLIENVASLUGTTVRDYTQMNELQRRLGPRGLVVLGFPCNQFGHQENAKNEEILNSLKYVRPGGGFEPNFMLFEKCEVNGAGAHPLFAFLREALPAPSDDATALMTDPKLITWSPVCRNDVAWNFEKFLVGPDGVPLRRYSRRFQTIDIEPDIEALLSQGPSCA

CC(C)(C)NCC(O)COc1cccc2c1C[C@H](O)[C@H](O)C2 (some centres undefined)
Potency [1]: inactive | Potency [2]: inactive | Potency [3]: inactive | Potency [4]: inactive | Potency [5]: inactive

O=C(Nc1ccccc1)OCC(CN1CCCCC1)OC(=O)Nc1ccccc1 (centres undefined)
Potency [1]: 0.155 µM (active) | Potency [6]: 13.8 µM (active)

Cc1nc(-c2ccc(Cl)cc2)oc1COC(C)(C)C(=O)O
Potency [1]: inactive | Potency [6]: inactive

O=C1C(=O)c2ccccc2C(O)=C1C1CCC(c2ccc(Cl)cc2)CC1 (centres undefined)
Potency [1]: inactive | Potency [2]: inactive | Potency [6]: inactive | Potency [3]: inactive | Potency [4]: inactive | outcome [7]: inactive | Potency [5]: inactive

CC(C)[N+](C)(C)CC(O)COc1cccc2ccccc12 (centres undefined)
Potency [1]: 6.92 µM (active) | Potency [6]: inactive

O=C(CN1CCN(Cc2ccc3c(c2)OCO3)CC1)N1c2ccccc2Sc2ccccc21
Potency [1]: 0.195 µM (active) | Potency [6]: 7.76 µM (active) | Potency [3]: inactive

NCc1ccccc1Sc1ccccc1CO
Potency [1]: 4.9 µM (active) | Potency [6]: 15.5 µM (active)

CCCc1ncc(C[n+]2ccccc2C)c(N)n1
Potency [1]: inactive | Potency [6]: inactive

CC(=O)OC[C@H]1O[C@@H](n2ncc(=O)[nH]c2=O)[C@H](OC(C)=O)[C@@H]1OC(C)=O
Potency [1]: 7.76 µM (active) | Potency [6]: inactive

CN1CCN(c2c(F)cc3c(=O)c(C(=O)O)cn4c3c2SCC4)CC1
Potency [1]: inactive | Potency [6]: inactive

CCCCOC(=O)CC(CC(=O)OCCCC)(OC(C)=O)C(=O)OCCCC
Potency [1]: inactive | Potency [6]: 1.74 µM (active) | Potency [3]: inactive

Cc1cn([C@H]2C[C@H](F)[C@@H](CO)O2)c(=O)[nH]c1=O
Potency [1]: inactive | Potency [2]: inactive | Potency [6]: inactive | Potency [3]: inactive

CCN(CC)CCOc1ccccc1C(=O)CCc1ccccc1
Potency [1]: 0.11 µM (active) | Potency [6]: inactive | Potency [3]: inactive

CCCCNc1ccc(C(=O)OCCOCCOCCOCCOCCOCCOCCOCCOCCOC)cc1
Potency [1]: inactive | Potency [6]: 6.92 µM (active)

C[C@]12CCC(=O)C=C1C=C[C@@H]1[C@@H]2CC[C@@]2(C)[C@H]1CC[C@@]21CCC(=O)O1
Potency [1]: inactive

CC(=C(CCOC(=O)C(C)C)SSC(CCOC(=O)C(C)C)=C(C)N(C=O)Cc1cnc(C)nc1N)N(C=O)Cc1cnc(C)nc1N
Potency [1]: inactive | Potency [6]: inactive

CN1CCN(C2=Nc3ccccc3Sc3ccc(Cl)cc32)CC1
Potency [1]: 15.5 µM (active) | Potency [6]: inactive

CN(CCCN1c2ccccc2CCc2ccccc21)CC(=O)c1ccc(Cl)cc1
Potency [1]: 6.09 µM (active) | Potency [6]: 12.1 µM (active)

COc1cc(C(=S)N2CCOCC2)ccc1O
Potency [1]: inactive | Potency [6]: inactive

CN1CCN(C2=Nc3cc(F)ccc3Cc3ccccc32)CC1
Potency [1]: 5.49 µM (active) | Potency [6]: inactive

CC(C)n1c(/C=C/[C@@H](O)C[C@@H](O)CC(=O)O)c(-c2ccc(F)cc2)c2ccccc21
Potency [1]: inactive

CCN1/C(=C/C=C/c2sc3ccccc3[n+]2CC)Sc2ccccc21
Potency [1]: 2.13 µM (active) | Potency [6]: 9.52 µM (active)

Cc1cc(CC(=O)O)c(C)n1-c1ccc(Cl)cc1
Potency [1]: inactive

NCCNc1cccc2ccccc12
Potency [1]: 7.76 µM (active) | Potency [6]: 24.5 µM (active)

CCC(CC)(CC(=O)Nc1cccc(/C=C/c2nc(C3CCC3)cs2)c1)C(=O)O
Potency [1]: inactive
